DAX1 inh-1: DAX1 (NR0B1) inhibition, primary screen; HEK293T StAR-luciferase reporter, SF-1/DAX-1 repression relief; inhibition, % at 6.8 µM; 1.1% of 370,000 active; AID 652010;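 active means inhibition above the mean over all tested compounds plus 3 SD, cut at about 3.6% in these data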;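 further: 0% = DAX-1 cells with DMSO and 100% = cells lacking DAX-1 with DMSO; higher inhibition means more luminescence from relief of DAX-1 repression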
ssDAF12 agonist: S. stercoralis DAF-12 activation, primary screen | HEK293 ssDAF-12/GRIP1 lit1-tk-luc reporter, luminescence; % of 3 µM dafachronic acid response | activation, % at 6.8 µM | 1% of 370,000 active | AID 652126;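 active means activation above the mean over all tested compounds plus 3 SD, cut at about 0.9% in these data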;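 further: 0% = DMSO-only wells and 100% = 3 µM delta7-dafachronic acid wells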
hcDAF12 agonist: activates DAF-12 receptor from parasite H. contortus | HEK293 hcDAF-12 lit1-tk-luc reporter, luminescence; 0% DMSO, 100% Δ7-dafachronic acid | activation, % at 6.8 µM | 1.4% of 370,000 active | AID 652067;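 active means activation above the mean of all tested compounds plus 3 SD, cut at about 5.5% in these data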;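 further: 100% = response to 3 µM Δ7-dafachronic acid high control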
hgDAF12 agonist: hgDAF-12 agonism, primary luciferase screen. 1.8% of 370,000 active. activation, % at 6.8 µM. HEK293 GAL4-hgDAF12 UAS-luciferase reporter, agonist luminescence; normalized to butyrate control. AID 687014;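 active means activation above a cutoff set at the mean of all screened compounds plus 3 SD, cut at about 10% in these data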;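 further: 0% = DMSO wells and 100% = sodium butyrate wells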
DAX1 inh-2: inhibits human nuclear receptor DAX1; P51843; HEK293 Gal4-DAX1 luciferase reporter, luminescence; inhibition, % at 6.75 µM; 0.99% of 340,000 active; AID 504766;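 active means inhibition above the mean over all tested compounds plus 3 SD, cut at about 4.2% in these data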;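 further: 0% = DAX1-transfected cells with DMSO and 100% = empty-vector control cells with DMSO; inhibition shows as a rise in luminescence from relieved DAX1 repression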
Target sequence (P51843 207-470 limits assumed): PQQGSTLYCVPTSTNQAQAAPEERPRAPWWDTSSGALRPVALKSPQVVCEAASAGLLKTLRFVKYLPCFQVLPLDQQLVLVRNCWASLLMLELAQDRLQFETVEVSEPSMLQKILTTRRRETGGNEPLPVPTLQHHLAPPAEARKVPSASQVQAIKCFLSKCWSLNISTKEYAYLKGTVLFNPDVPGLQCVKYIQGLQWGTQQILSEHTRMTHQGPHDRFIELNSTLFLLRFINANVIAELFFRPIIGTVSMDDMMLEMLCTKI
AHR activator: activators of human aryl hydrocarbon receptor | P35869 | AHR-responsive luciferase reporter cells, luminescence | activation, % at 5 µM | 2.5% of 320,000 active | AID 2796; in the data active means activation above about 47%;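 further: 0% = vehicle wells and 100% = reference agonist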
* hit, by the source's call; x = not tested or not shown. Rows were chosen to be rich in hits. Some 5.7% of all compounds tested hit in one or more screens of this group.

SMILES | DAX1 inh-1 | ssDAF12 agonist | hcDAF12 agonist | hgDAF12 agonist | DAX1 inh-2 | AHR activator
CCN1C(=O)[C@H]2[C@@H](c3ccc(-c4ccc(C(C)=O)cc4)cc3)N3CCC[C@@]3(C(=O)OC)[C@H]2C1=O | -1 | -1 | 0 | 1 | -2 | -2
COc1ccc(NC(=O)Nc2cc(C)ccc2F)cc1OC | 1 | -2 | 1 | 3 | 0 | 52*
O=C(NCCN1CCCC1=O)C1CCC(=O)N(CCc2cccc(F)c2)C1 (configuration not stated) | 0 | -1 | -1 | 0 | 0 | -4
COC(=O)C1CN(Cc2cn(Cc3ccc(C)cc3)nn2)CCS(=O)(=O)N1Cc1ccc(C)cc1 (configuration not stated) | -2 | -2 | -1 | -4 | x | x
COc1c(Br)cc(Br)cc1/C=N/NC(=O)c1ccncc1 | 0 | -1 | -1 | 3 | -1 | 57*
Cc1nc2c(-c3ccc(Cl)cc3)cnn2c(N)c1-c1ccc(F)cc1 | -1 | -3 | -5 | -9 | 1 | 15
COC(=O)c1oc2ccccc2c1NC(=O)CN1CCCC1 | 1 | -2 | -1 | 1 | 1 | 54*
O=C(O)CNS(=O)(=O)c1ccc(C2CCCCC2)cc1 | 0 | -1 | 0 | -4 | 1 | 0
Oc1ccc(-c2nnc(SCC3CCCCC3)o2)cc1 | 3 | 0 | 1 | 11* | 1 | 1
COc1cc(C(=O)NCCc2nc3ccccc3n2C)cc(OC)c1OC | 0 | -2 | 0 | -2 | 0 | 0
COc1ccc(/C=C/C(=O)c2cc3cccc(OC)c3oc2=O)cc1 | -1 | -1 | 1 | -2 | 0 | 5
Cc1cccc(CC(=O)N2CCCC2)c1 | 0 | -2 | -1 | 0 | 0 | -1
C/C(O)=C(/C#N)c1nc2ccccc2[nH]1 | 0 | -2 | 0 | -2 | 0 | 21
CSc1ccc(CN2CCC(C)(Oc3cnc(Cl)c4ccccc34)C2)cc1 (configuration not stated) | 0 | -1 | -1 | -2 | x | x
O=C(CCCN1C(=O)c2cccc3cccc(c23)C1=O)N1CCc2ccccc2C1 | 0 | -2 | -1 | 0 | 0 | -3
CC(=O)c1c(C)nc(-c2ccccc2)nc1N | 0 | -1 | 1 | 8 | 1 | 77*
N#C/C(=C/c1ccc(-c2cc([N+](=O)[O-])ccc2Cl)o1)C(N)=O | -2 | -2 | -2 | -5 | 9.3* | -1
COc1cccc(NC(=O)Nc2ccccc2Br)c1 | 1 | -1 | -2 | 11* | 2 | 19
O=C(COC(=O)C1CC1)Nc1ccc(N=Nc2ccccc2)cc1 | 3 | 1 | 4 | 13* | 2 | -2
Cc1cc(NC(=O)CSc2ccc(-c3cccc([N+](=O)[O-])c3)nn2)no1 | 4.0* | 0 | 2 | -2 | 0 | 9
CCOC(=O)C1=NNC(C(=O)OCC)C1c1ccccc1 (configuration not stated) | 0 | -1 | -1 | -2 | 1 | x
Cc1ccc(NS(=O)(=O)c2ccc(Cl)c(C(=O)Nc3cccc(C(=O)O)c3)c2)cc1 | 0 | 0 | -1 | 2 | 5.4* | 3
CCCS/C(N)=N/N=C/c1cc(C)ccc1O | 2 | 1 | 4 | 11* | 3 | 8
Cc1cc(OC(C)C(=O)N(Cc2ccco2)C2CCS(=O)(=O)C2)ccc1Cl (configuration not stated) | x | x | x | x | -1 | 0
COC(CNC(=O)c1cn(C)c2ccc(S(=O)(=O)N(C)C3CCCCC3)cc2c1=O)OC | 0 | -1 | 1 | 3 | 4 | 1
SMILES | DAX1 inh-1 | ssDAF12 agonist | hcDAF12 agonist | hgDAF12 agonist | DAX1 inh-2 | AHR activator
CCOC(=O)Cc1c[nH]c2ccccc12 | 1 | 0 | 3 | 4 | 0 | 15
O=C(NCCNc1ccc([N+](=O)[O-])cc1C(F)(F)F)c1ccccc1F | -1 | -1 | -1 | -3 | -1 | 59*
Oc1c(Br)cc(Br)cc1C=NCc1ccccc1 | 0 | 1 | 1 | 0 | 0 | 2
O=C(NCCc1ccccc1)c1noc2c1CCCCC2 | 4.3* | -1 | 2 | 12* | 3 | 13
COc1ccc(Cc2c(-c3ccc(C#N)cc3)nc3c4ccccc4ccn23)c(C)c1 | -1 | -1 | 2 | 5 | x | x
CCOc1ccccc1Nc1nc(-c2sc(NC(=O)c3ccco3)nc2C)cs1 | -1 | -2 | -2 | -1 | 1 | 66*
COc1cccc(C(NC(C)=O)c2nc(-c3cccc(F)c3)cs2)c1 (configuration not stated) | 0 | -1 | -1 | -4 | x | x
COc1ccc(CCNC(=O)C/C(C)=N/NC(=O)C23CC4CC(CC(C4)C2)C3)cc1OC | 2 | 0.9* | 2 | 7 | 1 | 4
Cc1cc(=O)[nH]c2ccc(S(=O)(=O)Nc3ccccc3)cc12 | 0 | 0 | 1 | 0 | 4.2* | 40
Cc1ccc(-c2nc3cc(C)c(Br)c(C)n3c2CC(C)(C)C)cc1 | 0 | 1.5* | 6.5* | 6 | x | x
COc1ccc(CNC(=O)c2cccc3c2C(=O)N(CC2CCCO2)C3)cc1 (configuration not stated) | 0 | -1 | 1 | -3 | -1 | 8
O=C1C(=Cc2cccn2-c2ccccc2)C(=O)c2ccccc21 | 0 | 1.0* | 2 | 5 | -1 | 13
COC(=O)C1=C(C)N(Cc2ccc(C(F)(F)F)cc2)C(=NCc2ccccc2C(F)(F)F)NC1c1ccccc1C(F)(F)F (configuration not stated) | 0 | -1 | -1 | -3 | x | x
COc1ccc(NC(=O)CN(C)CC(=O)N(C)C2(C#N)CCC(C)CC2)cc1 (configuration not stated) | -1 | -1 | -1 | 1 | 0 | 3
On1c(-c2ccc(Cl)cc2)nc2ccccc21 | 2 | 0 | 3 | 11* | x | 11
O=C(C1CCCN1S(=O)(=O)c1cccc2ccccc12)N1CCN(c2ccccc2)CC1 (configuration not stated) | 0 | 2.5* | -3 | -4 | x | x
O=C(NCCCNC(=O)c1cccs1)c1cccs1 | 0 | -1 | -2 | -2 | 1 | 0
CCOc1cc(/C=N/Nc2ccccc2Cl)ccc1OCC(=O)O | 2 | 0 | 6.3* | 0 | -1 | 8
Cc1c(Cl)cccc1N=c1c([N+](=O)[O-])nn(-c2ccccc2)n1O | 0 | 0 | 5.6* | 2 | 0 | 55*
CCCCCn1c(=O)[nH]c2cc(C(=O)NC3CCN(Cc4ccccc4)CC3)ccc2c1=O | 0 | -2 | -1 | -3 | 6.5* | -1
CCOC(=O)C(C)n1nc(/C=C/c2ccc(OC)cc2)ccc1=O (configuration not stated) | 0 | -1 | 0 | -1 | 0 | 1
Cc1nc(Nc2cc(F)ccc2C)c2nnn(Cc3ccccc3)c2n1 | -1 | -1 | -3 | -1 | 0 | 7
COc1ccc(-n2c(-c3ccc(Br)cc3)c[n+]3c2SC(C)C3)cc1 (configuration not stated) | -2 | -2 | -4 | 2 | 1 | 3
CC(C)(C)/C=N/NC(=O)C1CC1 | 1 | -1 | -1 | 2 | x | 23
CCCN(CC(=O)Nc1ccccc1OC)C(=O)Cc1ccccc1F | 0 | 0 | -3 | -2 | 0 | 2

Screens from PubChem BioAssay.
